Screening results: PubChem BioAssay, The Scripps Research Institute Molecular Screening Center
Sampled rows, rich in hits. Any-hit rate of the full collection: about 4.8%.
DAX1 inh-1 – DAX1 (NR0B1) inhibitors, primary screen, cell-based, HEK293, Gal4-DAX1, luciferase luminescence; Nuclear receptor subfamily 0 group B member 1 (Homo sapiens), P51843; HEK293 Gal4-DAX1 luciferase reporter; inhibition, % at 6.75 µM; actives 0.99% (n = 340,000);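 active means inhibition above the mean over all tested compounds plus 3 SD, cut at about 4.2% in these data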;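 further: 0% = DAX1-transfected cells with DMSO and 100% = empty-vector control cells with DMSO; inhibition shows as a rise in luminescence from relieved DAX1 repression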
Target sequence (P51843 207-470 limits assumed): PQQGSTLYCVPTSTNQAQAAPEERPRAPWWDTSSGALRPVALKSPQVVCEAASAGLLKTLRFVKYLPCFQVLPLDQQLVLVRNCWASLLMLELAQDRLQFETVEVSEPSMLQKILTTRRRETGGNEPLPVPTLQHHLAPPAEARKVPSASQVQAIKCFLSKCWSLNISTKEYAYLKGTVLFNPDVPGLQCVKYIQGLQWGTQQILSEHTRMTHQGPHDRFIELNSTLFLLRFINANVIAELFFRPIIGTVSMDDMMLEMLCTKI
hcDAF-12 act – H. contortus DAF-12 nuclear receptor activators, primary screen, cell-based, luminescence, HEK293, lit1-tk-luc reporter; AID 652067, 2013; HEK293 hcDAF-12 lit1-tk-luc reporter; 0% DMSO, 100% Δ7-dafachronic acid; activation, % at 6.8 µM; actives 1.4% (n = 370,000);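 active means activation above the mean of all tested compounds plus 3 SD, cut at about 5.5% in these data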;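 further: 100% = response to 3 µM Δ7-dafachronic acid high control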
ssDAF12 agonist – S. stercoralis DAF-12 nuclear receptor activators, primary screen, cell-based, luminescence, HEK293, GRIP1 co-expression, lit1-tk-luc | HEK293 ssDAF-12/GRIP1 lit1-tk-luc reporter; % of 3 µM dafachronic acid response | activation, % at 6.8 µM | actives 1% (n = 370,000);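 active means activation above the mean over all tested compounds plus 3 SD, cut at about 0.9% in these data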;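 further: 0% = DMSO-only wells and 100% = 3 µM delta7-dafachronic acid wells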
DAX1 inh-2 – DAX1 (NR0B1) inhibitors on StAR promoter, primary screen, cell-based, luminescence, SF-1 (NR5A1), full-length DAX-1 | HEK293T StAR-luciferase reporter, SF-1/DAX-1 repression relief | inhibition, % at 6.8 µM | actives 1.1% (n = 370,000) | AID 652010, 2013;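 active means inhibition above the mean over all tested compounds plus 3 SD, cut at about 3.6% in these data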;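 further: 0% = DAX-1 cells with DMSO and 100% = cells lacking DAX-1 with DMSO; higher inhibition means more luminescence from relief of DAX-1 repression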
hgDAF12 agonist – H. glycines DAF-12 receptor agonists, primary screen, cell-based, luminescence, HEK293, GAL4 fusion, UAS-luciferase; Nuclear hormone receptor DAF-12 (Heterodera glycines), GAL4 fusion; HEK293 GAL4-hgDAF12 UAS-luciferase reporter, agonist luminescence; normalized to butyrate control; activation, % at 6.8 µM; actives 1.8% (n = 370,000); AID 687014, 2013;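 active means activation above a cutoff set at the mean of all screened compounds plus 3 SD, cut at about 10% in these data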;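 further: 0% = DMSO wells and 100% = sodium butyrate wells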
SMARCA2 act – SMARCA2 (BRM) function activators, primary screen, cell-based, luminescence, high throughput; activation, % at 9.1 µM; actives 1% (n = 370,000); MG213 cells, MMTV-luciferase reporter, dexamethasone, overnight; in the data active means activation above about 7.8%;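 further: 0% = vehicle wells and 100% = reference activator wells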
SMARCA2 conf – SMARCA2 (BRM) function activators, confirmation, cell-based, luminescence, triplicate; shares compounds with SMARCA2 act; MG213 cells, MMTV-luciferase with dexamethasone, overnight; MG213 cells expressing E1A, Rb sequestered; DMSO wells 0%, reference activator 100%; activation, % at 9.1 µM; actives 30% (n = 3,500); AID 652260, 2013;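 active means activation above its plate's cutoff, the mean activation of tested wells plus 3 SD, cut at about 7.9% in these data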
VP16 Luc act – GAL4-VP16 luciferase reporter activation, counter-screen for SMARCA2 (BRM) activator project, cell-based, pG5luc, luminescence, high throughput; shares compounds with SMARCA2 act; HEK293 GAL4-VP16 pG5luc reporter; scaled: DMSO wells 0%, SAHA wells 100%; activation, % at 9.1 µM; actives 41% (n = 3,500); AID 686939, 2013;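 active means activation above the solvent-only control well mean plus 3 SD, averaged across control plates, cut at about 5.2% in these data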
* marks the source's active call; other numbers are inactive results; · = no result given.

SMILES | DAX1 inh-1 | hcDAF-12 act | ssDAF12 agonist | DAX1 inh-2 | hgDAF12 agonist | SMARCA2 act | SMARCA2 conf | VP16 Luc act
Cc1ccc(NC(=O)c2ccc(OC(=O)C(C)Oc3ccc(Cl)cc3C)cc2)cc1 (configuration not stated) | 0 | 3 | -1 | 1 | 5 | 11* | 8.0* | 1
CCC(C)(C)C1CCC(=NNC(=S)Nc2ccccc2)CC1 (configuration not stated) | 0 | 2 | -2 | 1 | 9 | 8.9* | 0 | 1
CS(=O)(=O)c1ccc(C(=O)OCC(=O)N2CCOCC2)cc1[N+](=O)[O-] | · | 0 | -1 | 0 | -1 | 8.2* | 18* | 1
Cc1cc(C(=O)CN2C(=O)NC3(CCCC3)C2=O)c(C)n1-c1ccc2c(c1)OCO2 | 0 | 2 | 0 | -1 | 1 | 9.4* | -2 | 2
CCOc1nc(-c2ccccc2)ccc1-c1noc(-c2cccs2)n1 | 2 | 0 | -1 | 0 | 2 | -4 | · | ·
Cc1ccc(/C=C2\SC(=O)N(CCC(=O)N3CCN(C)CC3)C2=O)cc1 | -1 | 2 | 0 | 1 | 3 | 8.9* | 5 | 6.6*
COc1cccc(-c2cc(C(=O)O)no2)c1 | 0 | -1 | -1 | 0 | -3 | 2 | · | ·
Nc1[nH]c(C(=O)c2ccccc2)c(-c2cccc3ccccc23)c1C(=O)c1ccc(Br)cc1 | · | 1 | 0 | 0 | 0 | 0 | · | ·
O=c1c2ccccc2nc2c3ccccc3c(NCCN3CCOCC3)nn12 | · | 2 | -1 | -1 | 3 | 33* | 45* | 0
COc1cc(/C=C/C(=O)O)cc2c1OCCO2 | -2 | -1 | -1 | 0 | 0 | 8.0* | -5 | -1
COc1cc2nc(Nc3ccc(C)c(Cl)c3)nc(N)c2cc1OC | 0 | -1 | -1 | 0 | 1 | 9.5* | -7 | -1
CSc1nc2ccc(NC(=O)c3ccc(=O)[nH]c3)cc2s1 | -2 | 0 | -1 | 0 | 0 | -2 | · | ·
O=C1c2ccccc2C(=O)c2c(NCCCN(CCO)CCO)cccc21 | · | 1 | 0 | 1 | 0 | 15* | 40* | 0
Cc1cc(C)cc(OCC(=O)N2N=C(C(F)(F)F)CC2(O)C(C)(C)C)c1 (configuration not stated) | 0 | -1 | -1 | -1 | -1 | 0 | · | ·
COc1ccc(N2CCN(C(=O)CN(C)S(=O)(=O)c3cnc[nH]3)CC2)cc1 | 7.1* | 0 | 0 | -1 | -3 | 10* | -3 | 0
Cc1sc(=NC(=O)c2ccco2)n(C)c1-c1ccc(F)cc1 | 0 | 5 | 0 | 2 | 10 | 8.8* | 14* | 12*
CC1CCc2nn(CC(=O)NCCCN3CCCCC3)cc2C1 (configuration not stated) | 1 | 2 | -1 | 0 | -1 | 4 | · | ·
COc1cccc(CNC(=O)[C@H]2CCCN2C(=O)[C@H]2CCCN2C(=O)c2ccccc2)c1 | · | -1 | -1 | 1 | -1 | 0 | · | ·
COc1ccc(C(=O)Nc2nc3ccccc3s2)c(OC)c1 | -7 | -9 | -4 | -2 | -19 | -9 | · | ·
